The record followed here is PubChem BioAssay (NCATS).

Inconclusive results are not listed. Activity calls are given as the source filed them. Unless noted, calls follow the shape of the dose curve; as a rule, active = well fitted curve in the direction sought with a large enough effect; inconclusive = small, poorly fitted or top-dose-only effect, or another doubt; inactive = no such curve, though single readings can be large; an effect the other way counts as inactive or inconclusive.

Assay [1] concerns the target Lysosomal acid glucosylceramidase (Homo sapiens) (UniProt P04062). In words: Glucocerebrosidase-p2 (AID 348; in the data active = potency below about 10 µM; also: potency is read from the fitted curve at half-maximal effect). As to conditions: purified GBA, blue fluorogenic substrate, 40 min. The essentials:
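Compounds titrated from 0.6 nM upwards against 0.2 nM enzyme in pH 5.9 citric acid/KH2PO4, taurocholate, tween-20; blue fluorogenic substrate 80 uM, 40 min room temperature, stopped and read Ex 365/Em 440 for AC50.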

A short description of assay [2]: AP1 Signaling Pathway (AID 357; active = well fitted curve in either direction with a large enough effect, not every such curve was filed as active;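 also: ME-180 reporter cells stimulated with EGF at its EC50 level; % is scaled to controls: 0 for no effect and ±100 for the full control effect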). The conditions noted are these: ME-180 AP-1-bla reporter, EGF-induced, beta-lactamase ratio, 5 h; at 7.69 µM (top of the series) unless noted. The procedure, abridged:
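Beta-lactamase reporter under AP-1 response element, ME-180 background. Stimulus: EC50 EGF. Compound exposure 5 h, 37 °C. Detection: CCF4, 2.5 h RT, 460/530 nm. Values: AC50 from titration.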

The nature of assay [3]: Stat Signaling Pathway (AID 446; active = well fitted curve in either direction with a large enough effect, not every such curve was filed as active;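 also: ME-180 cervical cancer cells given 40 pM IL-6 alongside compound; SIE-controlled beta-lactamase reporter measured as 460/530 nm FRET emission ratio; % is scaled to controls: 0 for no effect and ±100 for the full control effect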). As to conditions: ME-180 SIE beta-lactamase reporter, IL-6 stimulated, 5 h; at 7.69 µM (top of the series) unless noted. The procedure, abridged: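 Screening format detects activators and inhibitors alike: ME-180 SIE-bla cells stimulated at 40 pM IL-6 for 5 hrs with compound, then dual-emission beta-lactamase read at 405 nm excitation.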

The target of assay [4] is Glucocorticoid receptor (Homo sapiens) (UniProt P04150). The assay can be described thus: GR-GFP Redistribution (AID 450;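 active = compounds whose dose series gives a full or clear partial fitted curve of increased nuclear translocation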; also: potency is read from the fitted curve at half-maximal effect). The conditions noted are these: U2OS GR-GFP nuclear translocation, laser cytometry, 2 h.
The target is the same in assay [5]. The assay can be described thus: GR-EFC Redistribution (AID 451; calls by dose curve; also: potency is read from the fitted curve at half-maximal effect). The conditions noted are these: CHO-K1 GR-EFC translocation, beta-gal luminescence, 2 h. The essentials: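 CHO-K1 cells stably expressing nuclear-localized β-gal enzyme acceptor and GR fused C-terminally to the enzyme donor fragment; ligand-driven nuclear translocation restores β-gal by complementation. Compounds titrated up to 46 uM final, 2 h at 37 °C; luminescence read.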

Assay [6] addresses Mitogen-activated protein kinase 10 (Mus musculus) (UniProt Q61831). The assay can be described thus: JNK3 AlphaScreen Assay (AID 530; active = well fitted curve in either direction with a large enough effect, not every such curve was filed as active;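 also: kinase came from lysate of stimulated human HepG2 cells; signal reports phosphorylation of biotinylated GST-cJun 1-79 at Ser73 with 10 µM ATP; % is scaled to controls: 0 for no effect and ±100 for the full control effect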). The conditions noted are these: JNK3 lysate, c-Jun phosphorylation; series mostly up to 57.1 µM. The essentials:
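Inhibitors reduce antibody binding to phosphorylated biotin-cJun, lowering AlphaScreen luminescence. Lysates from HepG2 cells pre-activated by IL-1beta plus TNF-alpha supplied JNK3; compounds were titrated.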

Assay [7] is described as follows: qHTS Assay for Lipid Storage Modulators (AID 1519; calls by dose curve). The conditions noted are these: Drosophila S3 cells, BODIPY lipid droplet/cell ratio, laser cytometry, cells loaded with oleic acid; for activity change, negative = inhibition: at 57.5 µM (top of the series). The procedure, abridged:
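Cells seeded at 5,000 per well were treated with compounds over a concentration series and loaded with oleic acid (400 uM, as added). Lipid droplet fluorescence (488 nm excitation, 500-530 nm channel) was read by laser-scanning cytometry and normalized to 20 uM Triacsin C.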

The target of assay [8] is Dual specificity protein kinase CLK4 (Homo sapiens) (UniProt Q9HAZ1). In words: qHTS Assay for Inhibitors of CDC-like Kinase 4 (ADP-FP Assay) (AID 1795).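 Also: recombinant human CLK4 phosphorylating RS repeat peptide at 1 µM ATP; % is scaled to controls: 0 for no effect and ±100 for the full control effect; nearly all actives have a fitted effect of over 60% in size.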 The conditions noted are these: Transcreener ADP fluorescence polarization; series mostly up to 50 µM. The procedure, abridged:
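Recombinant Clk4 (6.25 nM) phosphorylated 100 uM RS repeat peptide with 1 uM ATP in 25 mM Tris pH 7.5, 10 mM MgCl2, 0.5 mM EGTA, 2.5 mM DTT, 0.01% Triton X-100 for 1 h. ADP was detected by Transcreener ADP2 competitive fluorescence polarization after 30 min at room temperature.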

Assay [9] deals with Ubiquitin carboxyl-terminal hydrolase 1 (Homo sapiens) (UniProt O94782). The assay can be described thus: Inhibitors of USP1/UAF1: Pilot qHTS (AID 504865). Also: nearly all actives have a fitted effect of over 35% in size. Also: potency is read from the fitted curve at half-maximal effect. The conditions noted are these: purified USP1/UAF1, Ub-rhodamine cleavage fluorescence; series mostly up to 54.9 µM. The essentials:
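USP1/UAF1 complex at 1 nM preincubated 15 min at room temperature with compound, then Ub-Rho substrate added at 150 nM final. Fluorescence (480/540 nm) read kinetically in 50 mM HEPES pH 7.8, 0.5 mM EDTA, 1 mM TCEP, 0.1 mg/ml BSA, 0.01% Tween-20.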

Assay [10] in a line: Primary qHTS for small molecule stabilizers of the endoplasmic reticulum resident proteome: Secreted ER Calcium Modulated Protein (SERCaMP) assay (AID 1508630). Also: % is scaled to controls: 0 for no effect and ±100 for the full control effect. The conditions noted are these: SH-SY5Y GLuc-SERCaMP (Gaussia luciferase released on ER calcium loss) secretion, thapsigargin, luminescence; series mostly up to 38.4 µM. The procedure, abridged:
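GLuc-SERCaMP-expressing SH-SY5Y cells, pretreated 16 h with compound, are challenged with thapsigargin to empty ER calcium stores; after 4 h, coelenterazine is added directly to the medium and luminescence is imaged.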

Assay [11] deals with Cytochrome P450 1A2 (Homo sapiens) (UniProt P05177). The assay can be described thus: p450-cyp1a2 (AID 410; calls by dose curve; also: potency is read from the fitted curve at half-maximal effect). The conditions noted are these: recombinant CYP1A2, luciferin-ME demethylation, luminescence; series mostly up to 57 µM. The procedure, abridged:
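20nM CYP1A2 with 100uM Luciferin-ME (at Km) in 100mM KPO4; compound preincubated 10 min, NADPH regeneration added, 60 min at room temperature. Luciferin quantified by luminescence after detection reagent; normalized to 57 uM furafylline.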

A short description of assay [12]: NFAT Signaling Pathway (AID 444; active = well fitted curve in either direction with a large enough effect, not every such curve was filed as active). As to conditions: Jurkat NFAT-bla M1, carbachol, beta-lactamase ratio, 5 h; at 7.69 µM (top of the series) unless noted. The essentials:
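Jurkat cells carrying an NFAT-driven β-lactamase reporter and co-transfected muscarinic M1 receptor were treated with compound plus carbachol (1 uM final, an EC50 level) for 5 h at 37 °C. CCF4 loading followed for 1 h at RT; 460/530 nm ratio gave %activity.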

Assay [13] deals with 3',5'-cyclic-AMP phosphodiesterase 4B (Homo sapiens) (UniProt Q07343). In words: qHTS Assay for Inhibitors of PDE-IV (AID 607; active = well fitted activation curve with a large enough effect in the main read-out, with a control signal flat, not every such curve was filed as active; also: % of control where 0% means no effect). As to conditions: HEK293 ACTOne CNG channel cells, membrane potential fluorescence; series mostly up to 22.9 µM. The essentials: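 The readout is membrane depolarisation from a cAMP-sensing CNG channel, detected with a potential dye at ex 535/em 590. Cells were HEK293-derived (endogenous PDE-IV) at 1000 cells/well, titrated up to 22.9 uM final.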

Assay [14] addresses Cytochrome P450 3A4 (Homo sapiens) (UniProt P08684). In words: qHTS Assay for Inhibitors and Substrates of Cytochrome P450 3A4 (AID 884). Also: nearly all actives have a fitted effect of over 50% in size. Also: potency is read from the fitted curve at half-maximal effect. The conditions noted are these: recombinant CYP3A4, Luciferin-PPXE luminescence; series mostly up to 57.1 µM. The essentials: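 20 nM human CYP3A4 with 25 uM Luciferin-PPXE (at KM) in 200 mM KPO4, preincubated 10 min with compound; NADPH regeneration started a 60 min RT reaction. Luciferin detected by luminescence, normalized to 57 uM ketoconazole as full inhibition.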

For assay [15], the target named is Cytochrome P450 2C19 (Homo sapiens) (UniProt P33261). In words: qHTS Assay for Inhibitors and Substrates of Cytochrome P450 2C19 (AID 899). Also: potency is read from the fitted curve at half-maximal effect; nearly all actives have a fitted effect of over 60% in size. The conditions noted are these: recombinant CYP2C19, luciferin-H EGE luminescence; series mostly up to 57.1 µM. The procedure, abridged:
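In 50mM KPO4, the reaction held 5nM enzyme and KM-level (10uM) Luciferin-H EGE; it ran 60 min at 37C after NADPH regeneration and a 10 min compound preincubation. Luminescence values were scaled to 57uM ketoconazole as complete inhibition.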

Assay [16] can be described thus: Confirmation and Secondary Assay for Modulators of Hemoglobin Beta Chain Splicing at IVS2 654 locus (AID 910). Also: % of control where 0% means no effect. As to conditions: HeLa EGFP-654 splicing reporter, GFP fluorescence, 48 h; series mostly up to 38.3 µM. The procedure, abridged:
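HeLa cells stably carrying EGFP interrupted by mutant beta-globin IVS2-654 intron (CMV-driven) were treated with compound for 2 days at 37C; corrected splicing was scored as total peak GFP intensity per well (488 nm excitation, 500-520 nm emission).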

A short description of assay [17]: Confirmation and Secondary Assay for Modulators of Hemoglobin Beta Chain Splicing at IVS2 705 locus (AID 930). Also: % of control where 0% means no effect. The conditions noted are these: HeLa EGFP-705 splicing reporter, GFP fluorescence, 48 h; series mostly up to 38.3 µM. The procedure, abridged: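 HeLa cells stably carrying EGFP interrupted by mutant beta-globin intron 2 (IVS2-705) treated 2 days at 37C with compound; 500 nM antisense PNA as control. Correct splicing read as total peak GFP intensity per well by laser-scanning cytometry.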

For assay [18], the target named is Cytochrome P450 3A4 (Homo sapiens) (UniProt P08684). The assay can be described thus: qHTS Assay for Activators of Cytochrome P450 3A4 (AID 885). Also: nearly all actives have a fitted effect of over 65% in size. As to conditions: recombinant CYP3A4, Luciferin-PPXE luminescence, 60 min; series mostly up to 57.1 µM. The essentials: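 Steps: enzyme/substrate mix dispensed; compound added, 10 min RT; NADPH regeneration solution added, 60 min RT; luciferin detection buffer stops reaction; 20 min later luminescence measured.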

Where [19] appears, read: measured here: cell count channel max response.
The mark [20] stands for this setting: measured here: lipid channel max response.

Sequence of Cytochrome P450 1A2 (Homo sapiens) (P05177 whole entry, looked up): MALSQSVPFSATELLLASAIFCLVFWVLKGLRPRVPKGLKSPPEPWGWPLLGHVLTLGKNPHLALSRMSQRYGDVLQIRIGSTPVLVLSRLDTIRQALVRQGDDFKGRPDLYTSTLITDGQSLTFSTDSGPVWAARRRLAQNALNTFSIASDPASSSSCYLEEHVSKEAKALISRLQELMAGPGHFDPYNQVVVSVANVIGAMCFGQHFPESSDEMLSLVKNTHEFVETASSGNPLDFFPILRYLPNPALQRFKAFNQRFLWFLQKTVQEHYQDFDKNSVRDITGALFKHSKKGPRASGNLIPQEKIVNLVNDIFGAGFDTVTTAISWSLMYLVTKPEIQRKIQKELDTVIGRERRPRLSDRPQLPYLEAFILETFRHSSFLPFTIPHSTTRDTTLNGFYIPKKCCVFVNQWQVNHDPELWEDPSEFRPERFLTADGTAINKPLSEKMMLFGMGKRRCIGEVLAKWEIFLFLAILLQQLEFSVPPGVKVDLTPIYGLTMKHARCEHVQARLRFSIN
Sequence of Ubiquitin carboxyl-terminal hydrolase 1 (Homo sapiens) (O94782 whole entry, looked up): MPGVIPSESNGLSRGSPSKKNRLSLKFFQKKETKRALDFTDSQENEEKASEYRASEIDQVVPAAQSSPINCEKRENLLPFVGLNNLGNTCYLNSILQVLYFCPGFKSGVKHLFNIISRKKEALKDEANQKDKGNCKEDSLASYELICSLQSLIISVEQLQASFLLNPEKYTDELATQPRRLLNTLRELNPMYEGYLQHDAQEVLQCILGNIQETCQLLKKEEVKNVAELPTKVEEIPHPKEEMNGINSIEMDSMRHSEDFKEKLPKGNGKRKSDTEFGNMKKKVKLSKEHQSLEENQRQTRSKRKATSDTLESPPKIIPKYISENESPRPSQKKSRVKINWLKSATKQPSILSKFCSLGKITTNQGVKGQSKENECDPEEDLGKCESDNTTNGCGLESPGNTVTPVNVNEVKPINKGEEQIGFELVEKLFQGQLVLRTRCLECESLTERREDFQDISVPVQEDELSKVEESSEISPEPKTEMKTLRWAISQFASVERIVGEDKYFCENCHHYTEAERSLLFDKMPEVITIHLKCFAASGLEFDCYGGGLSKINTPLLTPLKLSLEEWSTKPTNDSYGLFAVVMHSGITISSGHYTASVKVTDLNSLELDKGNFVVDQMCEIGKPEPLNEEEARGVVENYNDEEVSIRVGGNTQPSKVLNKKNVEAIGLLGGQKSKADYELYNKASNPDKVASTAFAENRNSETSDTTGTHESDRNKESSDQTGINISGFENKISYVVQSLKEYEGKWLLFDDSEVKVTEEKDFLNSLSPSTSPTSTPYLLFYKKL
Sequence of Cytochrome P450 2C19 (Homo sapiens) (P33261 whole entry, looked up): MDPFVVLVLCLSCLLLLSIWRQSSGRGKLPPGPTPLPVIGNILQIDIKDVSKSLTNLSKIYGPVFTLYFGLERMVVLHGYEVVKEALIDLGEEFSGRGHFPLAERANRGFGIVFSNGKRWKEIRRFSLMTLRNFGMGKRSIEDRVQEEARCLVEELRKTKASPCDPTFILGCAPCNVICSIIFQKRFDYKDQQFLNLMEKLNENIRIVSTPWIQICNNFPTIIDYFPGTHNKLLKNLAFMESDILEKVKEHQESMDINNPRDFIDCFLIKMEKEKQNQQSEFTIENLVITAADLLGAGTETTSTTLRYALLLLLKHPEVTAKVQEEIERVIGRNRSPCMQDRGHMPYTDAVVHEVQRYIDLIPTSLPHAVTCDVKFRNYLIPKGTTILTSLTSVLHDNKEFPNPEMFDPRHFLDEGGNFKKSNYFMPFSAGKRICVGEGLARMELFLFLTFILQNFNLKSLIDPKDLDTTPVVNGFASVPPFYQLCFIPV
Sequence of Dual specificity protein kinase CLK4 (Homo sapiens) (Q9HAZ1 whole entry, looked up): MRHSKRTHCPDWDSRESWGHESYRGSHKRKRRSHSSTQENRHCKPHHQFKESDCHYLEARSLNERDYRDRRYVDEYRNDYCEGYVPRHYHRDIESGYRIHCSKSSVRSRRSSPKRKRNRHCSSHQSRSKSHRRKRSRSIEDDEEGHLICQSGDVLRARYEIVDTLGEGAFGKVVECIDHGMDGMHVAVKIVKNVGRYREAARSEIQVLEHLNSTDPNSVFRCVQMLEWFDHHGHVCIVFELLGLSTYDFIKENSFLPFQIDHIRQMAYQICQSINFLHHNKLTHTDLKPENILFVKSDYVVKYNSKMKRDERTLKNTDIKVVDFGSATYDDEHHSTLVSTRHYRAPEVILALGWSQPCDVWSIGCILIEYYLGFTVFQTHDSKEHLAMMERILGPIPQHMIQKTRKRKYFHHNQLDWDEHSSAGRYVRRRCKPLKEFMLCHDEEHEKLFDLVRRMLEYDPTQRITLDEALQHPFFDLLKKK
Sequence of Cytochrome P450 3A4 (Homo sapiens) (P08684 whole entry, looked up): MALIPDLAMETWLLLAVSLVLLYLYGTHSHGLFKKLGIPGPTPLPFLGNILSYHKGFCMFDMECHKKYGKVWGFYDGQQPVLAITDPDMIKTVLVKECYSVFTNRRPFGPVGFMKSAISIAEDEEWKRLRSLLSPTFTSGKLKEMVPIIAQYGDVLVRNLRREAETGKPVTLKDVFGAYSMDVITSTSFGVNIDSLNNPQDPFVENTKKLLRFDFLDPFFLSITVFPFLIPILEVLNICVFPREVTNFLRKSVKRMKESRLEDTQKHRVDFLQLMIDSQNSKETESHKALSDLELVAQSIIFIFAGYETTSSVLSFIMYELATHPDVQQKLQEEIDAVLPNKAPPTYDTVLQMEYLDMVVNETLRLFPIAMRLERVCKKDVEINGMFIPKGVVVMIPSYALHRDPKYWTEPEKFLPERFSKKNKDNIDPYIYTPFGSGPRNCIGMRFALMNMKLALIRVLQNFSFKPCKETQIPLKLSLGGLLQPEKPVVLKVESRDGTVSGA
Sequence of Lysosomal acid glucosylceramidase (Homo sapiens) (P04062 whole entry, looked up): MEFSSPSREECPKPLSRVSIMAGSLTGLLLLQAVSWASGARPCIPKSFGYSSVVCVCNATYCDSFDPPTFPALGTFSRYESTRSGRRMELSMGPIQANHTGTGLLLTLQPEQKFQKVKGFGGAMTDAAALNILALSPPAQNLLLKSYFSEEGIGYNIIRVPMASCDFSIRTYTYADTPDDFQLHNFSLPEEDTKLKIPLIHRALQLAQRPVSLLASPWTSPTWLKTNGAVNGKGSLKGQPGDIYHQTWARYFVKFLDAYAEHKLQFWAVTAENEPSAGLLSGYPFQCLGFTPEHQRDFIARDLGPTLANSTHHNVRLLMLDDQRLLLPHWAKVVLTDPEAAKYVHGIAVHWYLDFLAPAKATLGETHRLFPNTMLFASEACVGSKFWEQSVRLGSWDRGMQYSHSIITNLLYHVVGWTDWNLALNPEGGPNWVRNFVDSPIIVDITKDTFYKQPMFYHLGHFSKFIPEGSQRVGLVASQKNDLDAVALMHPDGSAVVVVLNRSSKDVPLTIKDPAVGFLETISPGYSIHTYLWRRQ
Sequence of 3',5'-cyclic-AMP phosphodiesterase 4B (Homo sapiens) (Q07343 whole entry, looked up): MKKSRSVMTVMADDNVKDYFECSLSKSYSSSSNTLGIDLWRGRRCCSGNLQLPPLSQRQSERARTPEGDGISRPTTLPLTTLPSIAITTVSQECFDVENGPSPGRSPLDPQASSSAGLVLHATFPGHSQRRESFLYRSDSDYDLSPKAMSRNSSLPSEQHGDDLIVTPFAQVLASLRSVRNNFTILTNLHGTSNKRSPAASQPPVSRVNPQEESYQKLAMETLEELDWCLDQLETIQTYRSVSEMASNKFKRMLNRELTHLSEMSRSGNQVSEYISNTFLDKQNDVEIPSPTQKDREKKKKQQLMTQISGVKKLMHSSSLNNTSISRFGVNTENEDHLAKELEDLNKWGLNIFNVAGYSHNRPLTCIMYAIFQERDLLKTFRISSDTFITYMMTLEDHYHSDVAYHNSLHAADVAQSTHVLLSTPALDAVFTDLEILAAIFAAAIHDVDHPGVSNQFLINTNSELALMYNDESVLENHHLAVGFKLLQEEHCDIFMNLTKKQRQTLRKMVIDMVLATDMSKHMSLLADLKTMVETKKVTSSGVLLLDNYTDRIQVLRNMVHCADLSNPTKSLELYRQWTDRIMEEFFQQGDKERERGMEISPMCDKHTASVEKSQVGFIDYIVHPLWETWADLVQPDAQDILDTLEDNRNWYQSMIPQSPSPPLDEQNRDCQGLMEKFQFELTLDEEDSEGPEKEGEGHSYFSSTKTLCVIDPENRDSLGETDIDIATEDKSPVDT
Sequence of Glucocorticoid receptor (Homo sapiens) (P04150 whole entry, looked up, the tested form may be a part): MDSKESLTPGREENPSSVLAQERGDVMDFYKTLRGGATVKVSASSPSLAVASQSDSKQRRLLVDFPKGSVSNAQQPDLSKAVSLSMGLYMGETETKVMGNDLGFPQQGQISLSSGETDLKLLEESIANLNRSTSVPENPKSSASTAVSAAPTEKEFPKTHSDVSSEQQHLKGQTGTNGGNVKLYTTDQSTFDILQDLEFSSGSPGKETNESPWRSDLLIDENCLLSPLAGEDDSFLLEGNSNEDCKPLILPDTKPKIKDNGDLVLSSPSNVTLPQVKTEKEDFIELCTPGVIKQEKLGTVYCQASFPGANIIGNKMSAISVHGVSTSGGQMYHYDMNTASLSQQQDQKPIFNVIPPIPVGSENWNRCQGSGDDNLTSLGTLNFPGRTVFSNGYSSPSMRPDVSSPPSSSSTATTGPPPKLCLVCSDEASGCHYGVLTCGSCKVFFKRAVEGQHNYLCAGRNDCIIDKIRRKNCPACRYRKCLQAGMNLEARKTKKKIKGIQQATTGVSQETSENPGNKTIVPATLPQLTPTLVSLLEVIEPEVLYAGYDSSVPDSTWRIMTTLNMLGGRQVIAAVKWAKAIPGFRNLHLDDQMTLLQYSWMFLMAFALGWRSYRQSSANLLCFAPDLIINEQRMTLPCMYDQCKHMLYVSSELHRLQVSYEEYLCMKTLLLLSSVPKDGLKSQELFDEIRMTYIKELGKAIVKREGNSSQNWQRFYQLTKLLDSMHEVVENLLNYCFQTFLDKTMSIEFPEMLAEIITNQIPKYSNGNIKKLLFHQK

As for `COc1ccc(CNc2cc(-c3cccc(C#N)c3)ncn2)c(OC)c1`, the Potency in assay [1] was > 11.4 µM (inactive); in [4], > 46 µM (inactive); in assay [5], > 46 µM (inactive). In addition, the results for the activity change, negative = inhibition in assay [2] and in assay [7] were -14.7% (inactive) and 7.91% (inactive), respectively. In addition, the activity, negative = inhibition in assay [3] was -2.42% (inactive). Further, the outcome in assay [6] was inactive. Besides, the max response in [7] (setting [19]) is 18.5%; in [7] (setting [20]), 23.9%. Moreover, the Potency entry in assay [8], in assay [9] and in [10] was “inactive” in each case.
Turning to `COCCNc1cc(-c2ccccc2C(F)(F)F)ncn1`, the Potency was > 11.4 µM (inactive) in [1]; 15.8 µM (active) in assay [11]; > 46 µM (inactive) in assay [4]; > 46 µM (inactive) in assay [5]; 7.94 µM (active) in assay [15]. The values for the activity change, negative = inhibition in [2], in assay [12] and in assay [7] were 1.05% (inactive), 1.43% (inactive) and 7.86% (inactive), respectively. Also, in assay [3], the activity, negative = inhibition was 11% (inactive). The result in assay [6], in [16] and in [17] was inactive. For the same molecule, the Potency result in assay [13], in assay [14], in assay [9] and in assay [10] was “inactive” each time. The figures for the max response in [7] (setting [19]) and in [7] (setting [20]) were 16.6% and 25.3%, respectively.
Turning to `Cc1ccccc1-c1nc(NCc2cccs2)c2ccccc2n1`, the activity change, negative = inhibition in [12] was -9.98% (inactive); in assay [7], 5.52% (inactive). The activity, negative = inhibition in assay [3] was -16.7% (inactive). For the same molecule, the Potency was > 46 µM (inactive) in [4], > 46 µM (inactive) in assay [5] and 14.1 µM (active) in assay [9]. Moreover, in assay [6], the molecule was classed as inactive. Besides, the values for the max response in assay [7] (setting [19]) and in [7] (setting [20]) were -1.85% and 1.44%, respectively. Besides, the Potency entry in assay [8] and in [10] was “inactive” throughout.
For the molecule `COc1ccc(CNc2cc(-c3ccccc3Cl)ncn2)c(OC)c1`, the Potency in assay [1] is > 11.4 µM (inactive); in assay [5], > 46 µM (inactive); in [15], 2 µM (active). Also, the values for the activity change, negative = inhibition in assay [2], in assay [12] and in assay [7] were -3.31% (inactive), -0.814% (inactive) and 5.7% (inactive), respectively. The activity, negative = inhibition in [3] is 7.16% (inactive). Besides, the molecule was called inactive in [6]. Besides, the Potency result in assay [18], in [8] and in assay [10] was “inactive” in each case. For the same molecule, the figures for the max response in assay [7] (setting [19]) and in assay [7] (setting [20]) were 19.5% and 25%, respectively.
In the case of `CN(C)Cc1ccccc1-c1cc(NC2CC2)ncn1`, the Potency in assay [1] was > 11.4 µM (inactive); in assay [11], 12.6 µM (active); in assay [4], > 46 µM (inactive); in assay [5], > 46 µM (inactive). Besides, the activity change, negative = inhibition is -5.78% (inactive) in assay [2], -10% (inactive) in assay [12] and 8.29% (inactive) in assay [7]. Further, the activity, negative = inhibition in [3] was 12.3% (inactive). Also, the outcome in assay [6], in assay [16] and in assay [17] was inactive. Besides, the Potency entry in [13], in assay [18], in assay [9] and in assay [10] was “inactive” each time. Further, the max response in [7] (setting [19]) is 13%; in assay [7] (setting [20]) it was 22.4%.
Consider `c1cncc(CNc2ncncc2-c2ccc3c(c2)OCO3)c1`, for which the Potency was > 11.4 µM (inactive) in assay [1]; 0.398 µM (active) in assay [11]; > 46 µM (inactive) in [4]; > 46 µM (inactive) in assay [5]; 0.398 µM (active) in [14]; 0.199 µM (active) in assay [15]. Moreover, the activity change, negative = inhibition in [2] is -3.33% (inactive); in assay [12] it was 6.22% (inactive); in assay [7], 8.63% (inactive). Further, the activity, negative = inhibition in assay [3] is 0.562% (inactive). In addition, the outcome in assay [6], in assay [16] and in assay [17] was inactive. The Potency entry in assay [13], in assay [18], in assay [9] and in assay [10] was “inactive” in each case. Moreover, the results for the max response in assay [7] (setting [19]) and in [7] (setting [20]) were 10.5% and 22.7%, respectively.
